Measured values published in the supplement of paper PMC3334620.
In all, about 33,000 sequences were measured (“E-score (-0.5 to 0.5)”: median about -0.0034, highest 2% from about 0.25 on). The sample holds the highest values, similar sequences and a random draw of the others, so the mix is not that of the screen.

The sequences below were run against T1, Yap3 (UniProt P38749) (assay: PBM E-score (8-mer binding enrichment) (E-score (-0.5 to 0.5)); higher = stronger / more preferred TF binding). Conditions: protein concentration: 100 nM; construct: GST-full length.
T1 sequence: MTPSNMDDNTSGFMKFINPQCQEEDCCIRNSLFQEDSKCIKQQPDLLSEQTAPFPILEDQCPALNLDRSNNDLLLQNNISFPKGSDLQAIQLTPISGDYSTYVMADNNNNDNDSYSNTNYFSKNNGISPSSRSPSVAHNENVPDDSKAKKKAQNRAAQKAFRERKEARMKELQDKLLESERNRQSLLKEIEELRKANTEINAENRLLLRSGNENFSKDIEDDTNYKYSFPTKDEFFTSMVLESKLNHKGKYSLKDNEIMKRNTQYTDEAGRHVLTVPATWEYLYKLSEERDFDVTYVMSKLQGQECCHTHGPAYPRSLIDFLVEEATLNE
Description: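 Universal 'all 10-mer' protein binding microarrays (Agilent AMADID 015681) probed with GST-tagged S. cerevisiae TFs (full-length or DBD) made by in vitro transcription/translation (PURExpress), about 100-200 nM. Bound TF was detected with fluorescent anti-GST. Each ungapped 8-mer (which stands for itself and its reverse complement) is scored by the PBM enrichment score (E-score), a modified Wilcoxon-Mann-Whitney statistic from -0.5 to +0.5, computed with the Universal PBM Analysis Suite. Scale: above 0.35 generally sequence-specific binding.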

Row | Sequence | PBM E-score
1 | AACTTGAT | 0.15
2 | GAGTGGAA | 0.0318
3 | ACCCTGTA | 0.00489
4 | CAACGGAA | 0.15
5 | CTTATTAC | 0.251
6 | GTTTACCA | 0.107
7 | TGTATAAA | 0.211
8 | TTAAACAA | -0.026
9 | CCGGCCAG | -0.181
10 | GATACAAA | 0.162
11 | ACTCGTTC | -0.0576
12 | GTAATACA | 0.273
13 | CAGCCCCC | -0.384
14 | AAAAACTA | 0.256
15 | AAAAAACA | 0.315
16 | GCAAAAGC | 0.0339
17 | CAATACAA | 0.187
18 | CTTATCTC | 0.0941
19 | GCATTGTA | -0.0355
20 | GTTTTATA | 0.139
21 | AATAAAAG | 0.0973
22 | CAGTATGA | 0.143
23 | GCAGAGAC | -0.322
24 | TAATGATA | 0.239
25 | ACGCCGCG | -0.0869

Row | Sequence | PBM E-score
26 | ATAATTTG | 0.294
27 | ATTAGAGC | 0.116
28 | AAAATAAC | 0.0743
29 | CTATTCTC | 0.134
30 | GAGGGGCC | -0.323
31 | GACAAATA | 0.299
32 | ATTTTATG | 0.21
33 | CGACCAAA | 0.174
34 | AAAATTTG | 0.0972
35 | CCTACTAC | -0.17
36 | CATTGAAC | 0.07
37 | TTAATAAA | 0.372
38 | CTAATGGA | -0.0109
39 | GGAGTAAC | -0.103
40 | ACAAGGAT | 0.113
41 | GTAAGCAA | 0.27
42 | TCATGGGA | 0.00531
43 | AAATGCCG | 0.113
44 | ATTTAATC | 0.212
45 | GGATCCAC | -0.0381
46 | AATAAAGA | 0.156
47 | CTAAAGTA | -0.0221
48 | ATTTTTAC | 0.0674
49 | ATGACGTA | 0.277
50 | AGCATATA | 0.0558

Row | Sequence | PBM E-score
51 | ATTAGTGG | 0.243
52 | AACTATAC | 0.0711
53 | CCAGCCCG | -0.258
54 | GGACAGCA | -0.0442
55 | AACCAGCG | -0.0042
56 | AATAGTAG | 0.206
57 | AAAGATCC | -0.0985
58 | CAAAATAA | 0.296
59 | GAAAACAA | 0.199
60 | TAAATGAA | 0.117
61 | AATCGACA | 0.258
62 | ATTGAAAG | 0.143
63 | ATAACACG | 0.137
64 | CGGTTGAG | -0.052
65 | AAAGAAAG | 0.231
66 | AATAAATA | 0.315
67 | CATATAGC | 0.233
68 | AAAATACG | 0.234
69 | CCAGTTAA | 0.143
70 | CTATATTC | 0.151
71 | CACAAATA | 0.152
72 | GGAAAAAA | 0.248
73 | CGGATGAC | 0.0307
74 | CCTAATAC | 0.122
75 | ATAATTTA | 0.303

Row | Sequence | PBM E-score
76 | AGACAAAA | 0.0827
77 | TACTAAGA | 0.242
78 | TAAAATGA | 0.23
79 | CGAGAGTA | 0.0233
80 | AATAAAAA | 0.27
81 | AGAATAAG | 0.11
82 | ACCACAGT | 0.143
83 | ATACAAAA | 0.284
84 | TGTTGGAA | 0.122
85 | ATCATAAG | 0.247
86 | TCGAAGAA | -0.0713
87 | CAATATCA | 0.167
88 | GAAATCAA | 0.0981
89 | AATTTTAG | 0.107
90 | ATTGAGCA | 0.105
91 | ATCGACAT | 0.0988
92 | ATAAATCA | 0.207
93 | ATACGGAA | 0.185
94 | TCAACTGA | 0.0958
95 | GTAAATTA | 0.223
96 | ACTATTCG | 0.231
97 | GGATTGGA | 0.19
98 | GTTACGTA | 0.182
99 | AGTCGACT | 0.277
100 | ATTCAATC | 0.0991

Row | Sequence | PBM E-score
101 | TACAGTAA | 0.183
102 | AAAAACGA | 0.256
103 | CTTAATCA | 0.166
104 | ATCACGTA | 0.311
105 | CGTAAATC | -0.00431
106 | CTATTTGA | 0.27
107 | AAATATAT | 0.285
108 | CGGTAAAA | 0.114
109 | CAGAAGCA | 0.137
110 | AGTAGCCA | -0.141
111 | CCATAATA | 0.214
112 | AAAAAATG | 0.209
113 | CCGCCAGC | -0.196
114 | ATATTTTG | 0.157
115 | CTATGGGC | -0.0642
116 | ACTCGAGC | 0.0632
117 | ACTTGCTA | -0.0697
118 | ATGGTATA | 0.262
119 | ACATGTAG | 0.302
120 | AGAACGAA | 0.233
121 | AAATAAAA | 0.224
122 | CATTTATA | 0.215
123 | AATTGGGT | 0.331
124 | GGAATTAC | 0.235
125 | TAAAATAA | 0.0792

Row | Sequence | PBM E-score
126 | GAGAACAC | -0.00708
127 | CTTGGTAA | 0.101
128 | AAAAGTTA | 0.195
129 | ATCGAGTC | -0.0569
130 | ACTAATAT | 0.301
131 | ACCATTAA | 0.26
132 | ACGCAAGT | -0.0875
133 | GCAAATTA | 0.262
134 | GATAACCA | 0.161
135 | AATAATGG | 0.329
136 | GCGCGCTA | 0.257
137 | CTATTTTC | 0.114
138 | TCTATTCA | 0.222
139 | ATTACAGC | -0.046
140 | AGACATCC | -0.152
141 | ATTTTCAC | 0.174
142 | CTCTATAC | -0.129
143 | CCTGCATC | -0.0897
144 | GCAGTGAA | 0.225
145 | CTTGTTAC | 0.0269
146 | CCAATTTA | 0.258
147 | GACAAGAA | 0.127
148 | CGGATGAG | -0.0331
149 | AAACGGGA | 0.12
150 | AATATATT | 0.331

Row | Sequence | PBM E-score
151 | GCAAACAC | -0.0377
152 | GTTGCTAA | 0.251
153 | AACGATAG | 0.116
154 | CCCAGCAC | -0.123
155 | ACCTAGAC | -0.229
156 | GGAATTAA | 0.233
157 | AACAATTG | -0.0238
158 | CCCAACGA | -0.0115
159 | CAAGGTAG | -0.142
160 | GCTACTAC | 0.255
161 | GTTTAGTA | 0.275
162 | AATGTTGA | 0.0691
163 | CAAACTAA | 0.25
164 | ATTTCATG | -0.0106
165 | AATGGCTA | 0.169
166 | GTTATTCA | 0.193
167 | ACATGATA | 0.263
168 | AAGTAAAT | 0.26
169 | GTGTGAAA | 0.133
170 | ATGTACAA | 0.0885
171 | CTATAGTA | 0.156
172 | CGACGTCA | 0.0828
